G9a block = G9a (human) methyltransferase inhibition; Q96KQ7; hit rate 8.8% among 350,000; G9a H3K9 monomethylation, AlphaScreen, 2 h; Potency, µM (doses to about 102 µM), for inactives: at the top dose activity, negative = inhibition, most hits filed as inhibitors; note: potency is the fitted concentration of half-maximal effect; % is set by controls: 0 for no effect and ±100 for the full control effect; nearly all actives have a fitted effect of over 75% in size
Target sequence (Q96KQ7 913-1193 limits assumed): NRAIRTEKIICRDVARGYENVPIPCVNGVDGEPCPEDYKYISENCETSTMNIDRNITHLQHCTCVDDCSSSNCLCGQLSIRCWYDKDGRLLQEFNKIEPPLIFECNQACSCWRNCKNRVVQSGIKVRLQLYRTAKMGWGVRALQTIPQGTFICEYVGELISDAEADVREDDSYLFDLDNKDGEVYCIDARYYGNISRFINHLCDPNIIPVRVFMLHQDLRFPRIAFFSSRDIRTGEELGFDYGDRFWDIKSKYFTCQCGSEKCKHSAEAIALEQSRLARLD
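Quantitative HTS format: methyltransferase activity on a biotin-tagged H3K9 peptide is measured by AlphaScreen, using a rabbit anti-monomethyl-H3K9 antibody with streptavidin donor and anti-IgG acceptor beads. Final levels are 20 nM enzyme, 500 nM peptide, 20 uM SAM; 2 h RT.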
BAZ2B inh = inhibitors of human BAZ2B bromodomain. Q9UIF8. AlphaScreen BAZ2B-H3K14Ac peptide displacement. Potency, µM (titrated, usually from 114 µM), for the others: at the highest dose activity change, negative = inhibition, actives largely listed as inhibitors. hit rate 4.4% among 360,000; note: potency is the fitted concentration of half-maximal effect; % is set by controls: 0 for no effect and ±100 for the full control effect; nearly all actives have a fitted effect of over 60% in size
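Complex of BAZ2B and biotin-H3K14Ac (50 nM apiece) forms over 30 min at RT, then faces library compounds up to 110 uM for another 30 min; AlphaScreen beads added, 20 min dark incubation, luminescence read.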
PLK1 PBD block = blocks phosphopeptide binding to human PLK1 polo-box domain | Plk1 PBD binding of FITC phosphopeptide, fluorescence polarization | Potency, µM, for the others: max response, negative = inhibition, most hits filed as inhibitors | AID 720504 | P53350 | hit rate 2.8% among 360,000; note: potency is the fitted concentration of half-maximal effect; series mostly up to about 57 µM; % is set by controls: 0 for no effect and ±100 for the full control effect; nearly all actives have a fitted effect of over 65% in size
PI5P4Ka inh = inhibitors of human PI5P4K alpha; P48426; PI5P4Kalpha enzyme, ADP-Glo luminescence, 60 min; active compounds read low; max response, %; hit rate 1.2% among 330,000; AID 652105; active = max response of -50% or lower; inconclusive = between -30% and -50%; inactive = -30% or higher; note: value at the top dose of about 77 µM; % is set by controls: 0 for no effect and ±100 for the full control effect
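Quantitative HTS of the MLSMR library against PI5P4Kalpha with substrate. ATP added last at 5 microM final; room temperature, 60 minutes. Remaining ATP depleted, ADP converted and read as luminescence.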
HP1b binding inh = blocks HP1-beta chromodomain binding to methylated histone tails; AlphaScreen HP1-beta / biotin-H3K9me3 peptide binding; Potency, µM (top dose mostly 114 µM), inactives show top-dose activity change, negative = inhibition, usual class: inhibitors; hit rate 0.56% among 390,000; AID 540317; note: potency is the fitted concentration of half-maximal effect; nearly all actives have a fitted effect of over 70% in size
Target sequence (P83916 whole entry, looked up): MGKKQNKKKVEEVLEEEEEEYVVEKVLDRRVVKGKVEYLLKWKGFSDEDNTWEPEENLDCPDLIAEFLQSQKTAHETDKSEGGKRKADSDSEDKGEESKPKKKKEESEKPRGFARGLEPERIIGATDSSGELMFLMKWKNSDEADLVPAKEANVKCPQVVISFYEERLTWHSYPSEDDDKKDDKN
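HP1-beta protein (50 nM final) preincubated 30 min at room temperature with biotinylated H3(1-18)K9me3 peptide (50 nM) in PBS pH 7.4, 0.01% Tween-20, then compound added for 30 min. AlphaScreen streptavidin donor/nickel chelate acceptor beads (10 ug/mL final), 30 min dark, luminescence read.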
JMJD2A Tudor = JMJD2A Tudor domain (human) inhibition; O75164; AlphaScreen JMJD2A-Tudor / H3K4me3 peptide binding; Potency, µM (titrated, usually from 114 µM), without a hit: at the top dose activity change, negative = inhibition, usual class: inhibitors; hit rate 4.4% among 390,000; AID 504339; note: potency is the fitted concentration of half-maximal effect; % is set by controls: 0 for no effect and ±100 for the full control effect; nearly all actives have a fitted effect of over 50% in size
* = called active by the depositor; ? = inconclusive; / = no result shown; [ ] = another dose, or the depositor's remark. This is a sample that favours compounds with a hit; in the whole collection about 12% have one here. Unless noted, calls come from the whole dose curve; as a rule, active = well fitted curve in the direction sought with a large enough effect; inconclusive = small, poorly fitted or top-dose-only effect, or another doubt; inactive = no such curve, though single readings can be large; an effect the other way counts as inactive or inconclusive.

SMILES	G9a block	BAZ2B inh	PLK1 PBD block	PI5P4Ka inh	HP1b binding inh	JMJD2A Tudor
COc1ccc2sc(N(Cc3cccnc3)C(=O)C3CCCCC3)nc2c1	3%[59 µM]	-19%	/	/	39%	-7%
CCCCn1c(SCc2ccc(Cl)cc2)nc2c1c(=O)[nH]c(=O)n2C	?	14%	21µM*	-13	-16%	?
c1ccc(Cn2nnnc2C(c2ccccc2)N2CCN(Cc3ccncc3)CC2)cc1 (centres undefined)	/	/	/	/	50%	?
Cc1nc2nc(SCC(=O)NCCCN3CCCCC3)nn2c(C)c1Cc1ccccc1	7%	-13%	-6%	4	8%	6%
COc1ccc(OC)c(-n2c(=S)[nH]c3cc(C(=O)NCCCN4CCCC4=O)ccc3c2=O)c1	28µM*	-34%	/	/	/	/
Cc1ccc2nc(NC(=O)CSc3cc(C)[nH]c(=O)n3)sc2c1	?	-24%	/	/	64%	-18%
CC(C)CN(C(=O)CSc1nnc2ccccn12)c1c(N)n(CC(C)C)c(=O)[nH]c1=O	45µM*	-2%	-10%	-1	10%	-6%
COc1ccc(/C=C/C(=O)OCC(=O)N2CC(=O)Nc3ccccc32)cc1S(=O)(=O)N1CCOCC1	56µM*	-11%	-4%	6	40%	-18%
COC1=CC(=O)C(O)=C(CCCCCCC/C=C/CCCCCCCC2=C(O)C(=O)C=C(OC)C2=O)C1=O	/	/	19µM*	-75*	?	45µM*
CCC1=C(c2ccc(C)cc2)S(=O)(=O)N=C1N1CCC(C(=O)NCc2ccc(N(C)C)cc2)CC1	13µM*	?	/	/	-21%	?
Cc1ccc(NC(=O)CN2C(=O)N/C(=C\c3cccn3-c3cccc(C(=O)O)c3)C2=O)cc1	8.9µM*	10µM*	?	-76*	71µM*	22µM*
COc1ccc(S(=O)(=O)NCC(c2ccc3c(c2)OCO3)N2CCN(C)CC2)cc1OC (centres undefined)	50µM*	9%	-14%	-1	7%	-15%
COc1ccc(CCNCc2c(C(=O)O)c(C)n(Cc3ccccc3C)c2C)c(OC)c1	-3%[59 µM]	-10%	/	/	20%	-12%
CCOC(=O)C1=C(O)/C(=C/c2ccc(OCC(=O)O)c(OCC)c2)SC1=Nc1ccc(C)cc1	45µM*	-28%	-17%	-24	24%	-31%
Cc1cc(C)n(-c2nnc(NC34CC5CC(CC(C5)C3)C4)nn2)n1	22µM*	32µM*	?	-12	?	25µM*
COc1cc(CN2CCN(C(=O)CC(C)C)CC2)cc(OC)c1OC	?	28µM*	-3%	2	?	6.3µM*
CC(C)Nc1cccc(S(=O)(=O)N2CCCN(S(=O)(=O)c3ccc4c(c3)OCCO4)CC2)c1	/	/	/	/	/	-30%
C/C(=N\Nc1ccccn1)c1cccs1	-30%	/	-7%	-1	?	-15%
Cn1c(=S)[nH]c2cc(C(=O)N3CCN(C(=O)c4ccccc4)CC3)ccc2c1=O	/	/	/	/	47%	79µM*
COCCN1C(=O)COc2ccccc2C1C(=O)NCc1ccccc1 (centres undefined)	/	/	0%	-1	/	/
COc1ccc(-c2nc3ccc(C)cn3c2NCc2ccc3c(c2)OCO3)cc1	-4%	?	-1%	1	-9%	?
Cc1cc(S(=O)(=O)C(CNC(=O)COc2ccccc2)c2cccs2)ccc1F (centres undefined)	22%[59 µM]	4%	/	/	56%	-1%
CCSc1nc2ccc(N3C(=O)C4C5C=CC(C5)C4C3=O)cc2s1 (centres undefined)	11µM*	3%	?	-3	-4%	-13%[57.1 µM]
CN(C)c1ccc(NC(=O)c2cccc(N3C(=O)CCC3=O)c2)cc1	40µM*	-12%	-10%	/	15%	-32%
COc1ccc(C(=O)CN2C(=O)N(c3ccc(C(C)=O)cc3)S(=O)(=O)c3ccccc32)cc1	-5%[59 µM]	-16%	/	/	1%	-17%
SMILES	G9a block	BAZ2B inh	PLK1 PBD block	PI5P4Ka inh	HP1b binding inh	JMJD2A Tudor
CCOC(=O)c1ccc(N2C(=O)c3n[nH]c(C)c3C2c2ccc(OCC)cc2)cc1 (centres undefined)	-28%[59 µM]	/	/	/	29%	?
O=C(CCc1ccccc1)Nc1ccc(S(=O)(=O)N2CCCC2)cc1	/	-3%	3%	-6	49%	0%
Cc1ccc(NC(=S)Nn2cnnc2)cc1	2.8µM*	?	11µM*	-9	-17%	?
CCCCCC(=O)N1C[C@H](O)[C@@H](n2cc(-c3ccc(F)cc3)nn2)C[C@@H]1c1ccc(OC)cc1	/	/	-9%	3	/	/
CCCCc1c(CCC)c(=N)c2ccccc2n1C	11%[59 µM]	-4%[57.1 µM]	0%	-1	35%	89µM*
C/C(Cl)=C/Cn1c(SCc2ccc(Cl)cc2)nc2c1c(=O)[nH]c(=O)n2C	?	-1%	?	1	17%	11%
COc1cccc(C(=O)C(=O)c2cccc(OC)c2OC)c1OC	/	/	-6%	-6	8%[57 µM]	-19%
O=C(O)c1ccc(-c2ccccc2)[nH]1	-26%	-7%	-3%	4	6%	-23%
Cc1cc(C)c(S(=O)(=O)Nc2ccncc2)cc1C	/	2%	-2%	5	27%	-3%
CSc1ccc(CNC(=O)Cn2nc(C)c3c(C)n(-c4ccc(C)cc4)nc3c2=O)cc1	-3%[59 µM]	-17%	-9%	2	35%	11%
CCN1CCN(c2cc(=O)n(-c3cc(Cl)ccc3C)c(=O)[nH]2)CC1	50µM*	-24%	-21%	/	17%	-6%
COc1ccc2nc(NC(=O)C3CC(=O)N(c4ccc5c(c4)OCCO5)C3)sc2c1 (centres undefined)	40µM*	-11%	-11%	-22	0%	-32%
Cc1ccc(N2CCN(C(=S)Nc3ccccc3)CC2)cc1	-4%	0%	-2%	2	36%	-16%
COc1cc(Cl)cc(/C=N\NC(=O)c2ccc3c(c2)OCO3)c1O	/	/	-24%	-11	/	/
CC1(C)CC(=O)c2sc(NS(=O)(=O)c3ccc(Cl)cc3)nc2C1	35µM*	?	-10%	-7	14%	-6%
COC(=O)c1c(NC(=O)CSc2ncn[nH]2)sc(C)c1C	4µM*	1%	-12%	0	15%	-12%
CSc1nc2n(n1)C(C)C1=C(CCCC1=O)N2 (centres undefined)	-1%	-4%	4%	1	28%	11%
O=C(Cc1ccccc1F)Nc1nc(-c2ccc(F)c(F)c2)cs1	9%	4%	1%	-2	38%	1%
CCN(CC)c1ccc(NC(=O)CCCN2C(=O)C(c3ccccc3)Oc3cccnc32)c(C)c1 (centres undefined)	2.8µM*	-39%	/	/	15%	-21%
CCn1nc(C)cc1C(=O)Sc1ccc(Cl)cc1Cl	107%	59%	19µM*	11	140%	84%
COCCOCCn1c(/C=C/c2ccccc2)nc2ccccc21	8%	-1%	19µM*	-26	3%	?
